KCNQ2 inh – inhibitors of rat KCNQ2 potassium channel; 310,000 tested, 1.1% active; O88943; B-score at 10 µM; CHO-K1 KCNQ2, FluxOR thallium flux, 20 min; hits give low values;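 active = fluorescence ratio B-score at most minus 3 library SDs, with starting brightness B-score within 2 library SDs, cut at about -5.5 in these data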
Target sequence (O88943 whole entry, looked up): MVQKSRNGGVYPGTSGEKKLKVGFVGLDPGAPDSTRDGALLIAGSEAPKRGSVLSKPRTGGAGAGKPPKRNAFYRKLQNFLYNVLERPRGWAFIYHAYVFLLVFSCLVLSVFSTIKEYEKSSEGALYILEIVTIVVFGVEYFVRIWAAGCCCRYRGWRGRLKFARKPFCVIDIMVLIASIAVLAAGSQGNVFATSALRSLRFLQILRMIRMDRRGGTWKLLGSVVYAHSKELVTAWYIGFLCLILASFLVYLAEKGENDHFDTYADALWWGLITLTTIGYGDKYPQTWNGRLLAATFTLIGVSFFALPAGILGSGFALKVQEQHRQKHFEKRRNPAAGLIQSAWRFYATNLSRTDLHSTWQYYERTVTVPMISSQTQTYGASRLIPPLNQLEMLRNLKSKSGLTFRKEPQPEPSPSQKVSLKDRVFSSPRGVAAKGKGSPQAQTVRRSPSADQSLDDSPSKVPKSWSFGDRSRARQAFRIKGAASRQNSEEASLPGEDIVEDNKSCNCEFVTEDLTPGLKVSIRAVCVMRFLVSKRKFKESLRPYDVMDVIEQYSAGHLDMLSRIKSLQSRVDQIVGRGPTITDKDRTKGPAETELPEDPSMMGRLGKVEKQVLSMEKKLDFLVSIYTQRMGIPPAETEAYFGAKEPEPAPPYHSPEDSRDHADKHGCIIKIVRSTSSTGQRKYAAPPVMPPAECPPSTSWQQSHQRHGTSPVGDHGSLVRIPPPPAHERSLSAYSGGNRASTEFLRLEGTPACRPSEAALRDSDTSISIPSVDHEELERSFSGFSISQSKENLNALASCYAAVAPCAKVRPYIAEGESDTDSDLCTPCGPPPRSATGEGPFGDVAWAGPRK
KCNQ2 pot – potentiators of rat KCNQ2 potassium channel. B-score at 10 µM. 310,000 tested, 0.54% active. CHO-K1 KCNQ2, FluxOR thallium flux fluorescence; hits give high values. AID 2239;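 active = fluorescence ratio B-score at least 3 SD of library B-scores, with initial fluorescence B-score within 3 of them, cut at about 5.3 in these data; same plate scores as AID 2156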;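 also: B-score of peak minus minimum over baseline fluorescence ratio after K+ and Tl+ stimulus; positive B-score means potentiation of KCNQ2 with more thallium influx and brighter signal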
Starred values were filed as active, the others as inactive; i = inactive; · = no result shown. This is a sample that favours compounds with a hit; in the whole collection about 1.6% have one here.

SMILES | KCNQ2 inh | KCNQ2 pot
CCC1CN(C)C2Cc3c([nH]c4ccccc34)C(=O)CC1C2C(=O)OC (centres undefined) | i | ·
COc1cc(OC)cc(C(=O)NCCOC23CC4CC(CC(C4)C2)C3)c1 | i | ·
Cc1c(Cc2ccccc2)c(=O)oc2c(C)c(OC(C)C(=O)N[C@@H](Cc3ccccc3)C(=O)O)ccc12 (some centres undefined) | -7.65* | -7.65
Cc1noc(C)c1COC(=O)CCOc1ccccc1 | i | 1.08
CCn1c2ccccc2c2cc(NC(=O)C(C)Oc3ccc(OC)cc3)ccc21 (centres undefined) | -6.17* | -6.17
O=C1c2ccccc2C(=O)N1CCCCN(C(=O)c1ccc(Cl)s1)c1ccc(Cl)cc1 | -5.61* | -5.61
COCCCn1c(SCC(=O)NC(C)(C)C)nnc1-c1cccs1 | i | 0.45
CCn1ccnc1CN(C)Cc1cn(-c2cc(C)ccc2C)nc1-c1ccccc1 | -8.17* | -8.17
Cc1cccc2sc(NNC(=O)c3cc(=O)c4ccccc4o3)nc12 | i | 0.27
CCN(Cc1ccccc1)c1ccc(N=Nc2nn(C)c(C)c2[N+](=O)[O-])cc1 | i | ·
O=C(COC(=O)c1ccccc1Nc1ccccc1F)c1ccccc1 | i | ·
Cc1ccc(C)c(-c2cc(C(=O)Nc3cccnc3)c3ccccc3n2)c1 | -6.33* | -6.33
CCOC(=O)/C(=C\c1cccnc1)C(=O)c1cc(C(C)=O)c(Nc2ccccc2)s1 | i | ·
C/C(Cl)=C\Cn1c(O)c(N=NC(N)=S)c2cc(Br)ccc21 | i | 9.18*
CCOC(=O)Cn1c(=NC(=O)CSC(C)=O)sc2ccccc21 | -6.77* | -6.77
CCCC1=Nc2cc(C(=O)N3CCCC3)ccc2Sc2ccc(C)cc21 | i | ·
CC(C)CC1C(C#N)=C(N)Oc2n[nH]c(-c3ccccc3)c21 (centres undefined) | i | 1.98
Brc1ccc(-c2nc(-c3ccncc3)no2)o1 | i | 0.04
CCOP(=O)(OCC)c1nc(-c2cccc([N+](=O)[O-])c2)oc1N1CCCCC1 | i | ·
CC1CC(=O)c2cnc(N)nc2C1 (centres undefined) | i | 0.52
COC(=O)c1ccc(CNC(=O)c2c3c(nc4ccccc24)CCN(Cc2ccccc2)C3)cc1 | -6.18* | -6.18
Cc1nn(C(C)(C)C)c(OC(=O)c2ccc(Br)o2)c1Sc1ccccc1 | i | ·
Cc1ccnc(NC(=O)C2CCN(S(=O)(=O)c3cccc4nsnc34)CC2)c1 | i | ·
CN(C)S(=O)(=O)c1cccc(NC(=O)CC23CC4CC(CC(C4)C2)C3)c1 | i | 4.93
Cc1cc2oc(=O)cc(CN3CCN(Cc4ccccc4)CC3)c2cc1Cl | i | ·
SMILES | KCNQ2 inh | KCNQ2 pot
c1ccc(-c2csc(N3CCCCCC3)n2)cc1 | i | 1.6
Fc1ccc(NC(=S)Nc2nccs2)cc1 | i | 7.32*
CCCCOC(=O)c1ccc(NC(=S)NC(=O)c2c(Br)c(C)nn2C)cc1 | i | 9.6*
Cc1cc(Cl)ccc1OC(C)C(=O)NCCc1ccc2c(c1)OCCO2 (centres undefined) | i | ·
CCCn1c(=O)[nH]c(=O)c2c1nc(-c1ccc(OC(F)(F)C(F)C(F)(F)F)cc1)n2CCOC (centres undefined) | i | ·
Cc1sc2nc(CSc3ccccc3)nc(N3CCOCC3)c2c1C | -5.89* | -5.89
COc1ccccc1OCCNC(=O)c1ccc2c(c1)OCCO2 | i | 6.67*
COc1cc(NC(=O)C(Cc2ccccc2)n2cccc2)cc(OC)c1 (centres undefined) | i | ·
CS(=O)(=O)N1CCN(C(=O)Nc2ccccc2)CC1 | i | 0.31
Cc1cc(C)cc(NC(=O)C2CCCN2C(=O)NC2CCCCC2)c1 (centres undefined) | i | 0.24
COc1ccc(NC(C)C(=O)N/N=C/c2ccccc2OCc2cccc(Br)c2)cc1 (centres undefined) | i | ·
CC1(C)Cc2ccccc2C(CSc2ccccc2C(=O)O)=N1 | -6.05* | -6.05
Cc1ccc(N(C(=O)NC2CCCCC2)C2=NCCCCC2)cc1 | -5.81* | -5.81
Cc1ccc2nc(Cl)c(CN(Cc3cccs3)C(=O)C3CC3)cc2c1 | i | ·
O=C(NC1CCSC1=O)c1ccc(Oc2cccc(C(F)(F)F)c2)nc1 (centres undefined) | i | 0.03
Cc1onc(-c2ccccc2)c1C(=O)N1CCN(Cc2ccc3c(c2)OCO3)CC1 | i | 0.81
CCN1/C(=C/c2ccc3ccccc3[n+]2CCCS(=O)(=O)[O-])C=Cc2cc(C)ccc21 | i | 0.41
CCOc1ccccc1NC(=O)C(NCC1CCCCC1)c1ccccc1 (centres undefined) | -5.78* | -5.78
Cc1cc(C)c2nc(N(CCCN(C)C)C(=O)C3=COCCO3)sc2c1 | i | ·
CN(C)CCN(C(=O)c1ccc2c(c1)CCCC2)c1nc2cc3c(cc2s1)OCCO3 | -7.82* | -7.82
CCSc1ncc(/C=N/Nc2ccc(F)cc2)n1C | -8.52* | -8.52
